From PubChem
Rows were chosen to be rich in hits. Some 9% of all compounds tested hit in one or more screens of this group.
HPGD block = qHTS Assay for Inhibitors of HPGD (15-Hydroxyprostaglandin Dehydrogenase). 15-hydroxyprostaglandin dehydrogenase [NAD(+)] (Homo sapiens), P15428. purified HPGD, NADH fluorescence kinetic, PGE2 substrate. Potency, µM, inactives show top-dose activity change, negative = inhibition, usual class: inhibitors. hit rate 4.3% among 150,000; also: potency is read from the fitted curve at half-maximal effect
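20 nM HPGD preincubated 15 min at room temperature with compound in 50 mM Tris-HCl pH 8, 0.01% Tween 20. Started with 1 mM NAD+ and 30 uM prostaglandin E2; NADH fluorescence (360/450 nm) read 5 times over 30-s intervals, last minus first.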
IMPase inh = qHTS Assay for Identifying the Cell-Membrane Permeable IMPase Inhibitors; Inositol monophosphatase 1 (Rattus norvegicus), P97697; CHO-M1 cells, IP1 accumulation, HTRF TR-FRET ratio; inhibition (IP1 accumulation), % at 46.1 µM; 120,000 tested, under 10 active; active = well fitted curve in the direction sought with a large enough effect in the signal ratio, not every such curve was filed as active; inconclusive = small, poorly fitted or top-dose-only effect, or a change in a side signal; inactive = no such curve, though single readings can be large or run the other way; the % refers to the signal ratio;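 also: cells stimulated with carbachol in lithium chloride buffer; plate controls were DMSO basal wells for no effect and reference inhibitor wells for full effect; higher means more IMPase inhibition seen as more IP1 and lower FRET ratio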
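In this qHTS, compounds (final up to 46 uM) act on CHO-M1 cells that are then activated through the M1 receptor with carbachol, in pH 7.4 buffer containing 50 mM LiCl, for 30 min. IP1 accumulation is quantified by the IP-One immunoassay.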
ALDH1A1 inh = qHTS Assay for Inhibitors of Aldehyde Dehydrogenase 1 (ALDH1A1); Purified ALDH1A1, NADH fluorescence, propionaldehyde substrate; Aldehyde dehydrogenase 1A1 (Homo sapiens), P00352; Potency, µM (series often up to 75.3 µM), without a hit: top-dose activity, negative = inhibition, actives largely listed as inhibitors; AID 1030, 2008; hit rate 7.3% among 220,000;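 also: potency is read from the fitted curve at half-maximal effect; plate controls were no enzyme wells and a reference inhibitor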
Target sequence (P00352 whole entry, looked up): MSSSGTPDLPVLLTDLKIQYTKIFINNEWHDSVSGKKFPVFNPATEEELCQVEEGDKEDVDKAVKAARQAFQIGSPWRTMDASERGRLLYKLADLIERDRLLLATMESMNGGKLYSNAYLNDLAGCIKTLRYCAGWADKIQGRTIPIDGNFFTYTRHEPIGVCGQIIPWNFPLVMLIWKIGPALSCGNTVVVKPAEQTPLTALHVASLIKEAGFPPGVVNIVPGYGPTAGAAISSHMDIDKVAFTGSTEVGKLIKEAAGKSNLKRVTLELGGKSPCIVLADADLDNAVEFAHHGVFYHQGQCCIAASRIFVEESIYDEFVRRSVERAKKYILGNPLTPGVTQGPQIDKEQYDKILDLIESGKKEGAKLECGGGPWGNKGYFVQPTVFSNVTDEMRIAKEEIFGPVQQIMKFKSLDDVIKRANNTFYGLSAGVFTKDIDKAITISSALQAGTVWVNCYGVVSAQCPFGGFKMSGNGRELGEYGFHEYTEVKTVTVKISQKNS
* = called active by the depositor; ? = inconclusive; · = no result shown; ! = a repeat was not active; [ ] = another dose, or the depositor's remark. Unless noted, calls follow the shape of the dose curve; as a rule, active = well fitted inhibition curve with a large enough effect (not every such curve was filed as active); inconclusive = small, poorly fitted or top-dose-only effect, or another doubt; inactive = no such curve, though single readings can be large or run the other way. Unless noted, % is scaled to controls: 0 for no effect and ±100 for the full control effect.

SMILES	HPGD block	IMPase inh	ALDH1A1 inh
Cc1c(-n2c(O)c(C3=c4ccccc4=NC3=O)sc2=S)c(=O)n(-c2ccccc2)n1C	·	·	7.94µM*
O=C(NCc1ccncc1)Nc1ccccc1F	·	·	9.9%
COc1cc(C)ccc1OCCOc1cc(C)ccc1Cl	2.24µM*	17.1	?
CC(C)(C)N1CC2([N+](=O)[O-])CN(C(C)(C)C)CC([N+](=O)[O-])(C1)C2	-10.1%	8.8	6.8%
NCCc1nc(-c2nc(C(=O)O)cs2)cs1	-6.4%	·	8.0%[13.5 µM]
Cc1ccc(N2C(=O)CC(NNc3nc4ccccc4s3)C2=O)cc1C (stereo not drawn)	-3.8%	·	-2.0%
CCC(CC)C(=O)Nc1cccc(C(=O)Nc2nccs2)c1	-12.1%	1.6	-0.1%
COC(=O)[C@H](COC(C)(C)C)NC(=O)O[C@@H]1Cc2cc(Br)ccc2O[C@H]1c1cccc(OC)c1	-4.0%	·	15.8%
COc1ccc(C(=O)N2CCOCC2)cc1Br	-16.3%	18.2	10.0%
CCOc1ccc(C(c2c(C)[nH]n(-c3ccccc3)c2=O)c2c(C)[nH]n(-c3ccccc3)c2=O)cc1OC	·	-1.1	·
COc1cccc(C2=CC(c3cccc(OC)c3OC)n3nnnc3N2)c1 (stereo not drawn)	-25.6%	1.3	?
O=C1/C(=C/c2ccc(O)c([N+](=O)[O-])c2)SC(=S)N1Cc1ccccc1	·	·	3.98µM*
O=C(CSc1nnnn1-c1ccc(F)cc1)NCc1cccs1	·	·	-2.0%
S=c1[nH]nc(Cc2ccc(Br)cc2)n1/N=C/c1ccc(Cl)cc1	·	·	28.2µM*
COc1ccc(CNCC(=O)Nc2ccccc2-n2cccc2)cc1	·	·	28.2µM*
CCC1CCC2(CC1)NC(=O)N(CC(=O)c1c(C)[nH]c3ccccc13)C2=O (stereo not drawn)	-12.7%	-10.0	2.4%
CCc1cc(-c2n[nH]c(=S)n2CC)cs1	-27.7%	·	?
CC(C)C(NC(=O)C1CCCCC1)C(=O)NCCc1ccccc1 (stereo not drawn)	·	·	5.8%
O=C(c1ccncc1)N1CCC2(CCN(Cc3ccccc3)CC2)CC1	-10.1%	·	4.7%
Fc1ccc(-c2cn3cc(Cc4ccccc4)sc3n2)cc1	·	-2.4	·
Oc1ccc(C2=NNC(=NCc3ccc4c(c3)OCO4)SC2)c(O)c1	?	4.8	?
CC1CCCN(C(=S)SCC(=O)c2cc(Br)cc(Br)c2O)C1 (stereo not drawn)	·	·	25.1µM*
COc1ccc(S(=O)(=O)N(Cc2ccccc2)Cc2nc3ccccc3c(=O)[nH]2)cc1	-4.5%	0.0	6.31µM*
CC(=O)c1c(C)[nH]c(C(=O)N2CCc3ccccc3C2)c1C	17.8µM*	4.9	0.2%
CC(C)CCn1c(CN2CCOCC2)nc2c1c(=O)n(C)c(=O)n2C	-11.7%	12.8	14.1µM*
SMILES	HPGD block	IMPase inh	ALDH1A1 inh
COCCNC(=O)/C(C#N)=C1\N=C(N)c2ccccc21	14.1µM*	·	?
N=C1C(c2ccccc2)=C(O)C2CCc3ccccc3N12 (stereo not drawn)	15.8µM*	3.3	8.3%
CCOC(=O)CNC(=O)CN1CCCN(S(=O)(=O)c2ccc(Br)s2)CC1	-7.5%	0.9	?
CC1=Nn2c(nnc2C2CCCCC2)SC1	28.2µM*	6.3	?
CCCOC(=O)c1c(NC(=O)C2c3ccccc3Oc3ccccc32)sc2c1CCCC2	·	-3.4	·
COc1ccc(C(=O)N2c3ccccc3C(C)(c3ccc(Cl)cc3)CC2(C)C)cc1 (stereo not drawn)	·	6.7	·
O=C(c1cc2nc(-c3cccs3)cc(C(F)(F)Cl)n2n1)N1CCCc2ccccc21	?	0.1	-12.8%
O=C(c1ccc(F)cc1Cl)N(c1ccccn1)C1CCCCC1	·	·	16.1%
CCOC(=O)c1sc(=S)n(-c2ccc(C)cc2)c1SC	?	-4.9	22.4µM*
Cc1csc(NC(=O)c2ccc(Cl)cc2[N+](=O)[O-])n1	·	·	0.9%
Cc1cc(OC(=O)c2ccc(Cl)cc2Cl)nc(C)n1	-24.7%	-1.6	3.7%
CCC(c1nnnn1C1CCCC1)N1CCN(c2ccccc2F)CC1 (stereo not drawn)	-9.2%	9.5	?
CN(C)c1ccc(C2=NOC(CN3C(=O)c4ccccc4S3(=O)=O)C2)cc1 (stereo not drawn)	?	5.1	15.8µM*
Cc1cccc2sc(N)nc12	0.4%	·	?
C[C@@]12C[C@H](O)C3[C@H](CCC4=CC(=O)CC[C@]43C)[C@H]1CC[C@@H]2c1csc(-c2ccccc2)n1 (stereo partly drawn)	-15.2%	·	3.2%[13.5 µM]
COc1ccc(C(=O)CC(=O)c2c(O)cc(OC)cc2OC)cc1	·	·	5.1%[13.5 µM]
CNC(=O)C1CC(=O)N(c2ccc(C)cc2)C1 (stereo not drawn)	-2.9%	-3.8	4.7%
COc1cc(OC)cc(C(=O)N[C@H](C(=O)OCC(=O)Nc2ccc(F)c(F)c2)C(C)C)c1	-23.2%	·	-13.1%
Cc1nnc2sc(-c3ccncc3)nn12	-11.8%	-0.4	-3.9%
N#C/C(=C/c1ccc(N2CCOCC2)o1)c1nc2ccccc2[nH]1	-7.8%	?	-5.7%
NC(=O)c1ncn([C@@H]2O[C@@H](CO)[C@@H](O)[C@H]2O)c1O	·	0.5	·
CC(=O)c1cn(CC(=O)Nc2ccc(C)cc2)c2ccccc12	0.5%	3.8	-3.2%
CC(=O)Nc1ccc(C2=NN(Cc3nnc(-c4ccccc4)o3)C(=O)SC2)cc1	5.01µM*	·	-10.0%
CC1(CC(=O)N/N=C/c2cc3c(cc2Br)OCO3)OCCO1	·	·	-4.9%
O=C1c2ccccc2CC1Sc1nnc(-c2ccncc2)o1 (stereo not drawn)	?	13.4	1µM*
CCN1C(=O)c2cccc3c(S(=O)(=O)Nc4ncccc4C)ccc1c23	-25.4%	-5.6	10µM*
COc1ccccc1CCNC(=O)C1CCCO1 (stereo not drawn)	17.8µM*	-2.2	-4.1%
CCC1=C(OC(=O)N(CC)CC)N2C(=O)OC(=NCCOC)[C@]2(C)[C@H]2C1=CC[C@H]1C(=O)NC(=O)[C@H]12	-5.4%	·	-7.9%
